In ChEMBL document CHEMBL4513216, “Probing the Open Global Health Chemical Diversity Library for Multistage-Active Starting Points for Next-Generation Antimalarials” (ACS Infect Dis, 2020):
Out of some 69,000 compounds screened, about 8,600 (12%) showed an effect of 50% or more. Shown is part of a subset that was picked to be rich in strong results.

System: Plasmodium berghei
Test: Screen against P. berghei liver stage (PbLuc), transformed with Luciferase, at 10uM
Format: functional, HepG2
Settings: tested at 10 uM

| SMILES | INHIBITION [%] |
| --- | --- |
| Cc1nc(-c2ccc(CNS(=O)(=O)N(C)C)cc2)ccc1C(N)=O | -4.87 |
| CN(C)C(=O)CO[C@H]1CN(Cc2ccccc2)[C@@H]2CCCO[C@H]12 | 3.3 |
| COc1ncc(C2(O)CCN(Cc3cc(F)ccc3F)CC2)c(OC)n1 | 24.8 |
| O=C(NC1CC1)C1CCc2nnc(-c3cccc(C(F)(F)F)c3)n21 (stereo unspecified) | 17.6 |
| CCOCCCNC(=O)C1CCC(=O)N(CCc2ccc(Cl)cc2)C1 (stereo unspecified) | 16.3 |
| CC(C)Cc1cc(C(=O)NC(C)C)[nH]n1 | 50.8 |
| CCN(Cc1ccncc1)C(=O)c1cc(C)c(C)c(S(N)(=O)=O)c1 | 52.8 |
| Cc1noc(C)c1-c1n[nH]c2c1CN(S(=O)(=O)c1ccsc1)CC2 | 39.4 |
| CCN1CCN(CC(O)c2ccc(OC(F)(F)F)cc2)CC1 (stereo unspecified) | 56.1 |
| OC1CCN(c2ccnc3c(F)cc(Br)cc23)CC1 | 16.6 |
| O=C(NC1CCCc2c1[nH]c1ccc(F)cc21)c1n[nH]c2c1CCC2 (stereo unspecified) | 61.2 |
| COCCOCC(=O)N1C[C@@H]2CC[C@H](Oc3ccccc3Cl)[C@@H]2C1 | 40 |
| CCOCC(=O)N1CC[C@H]2O[C@@H](C)C[C@H]2C1 | 5.44 |
| CN1CCCC(c2cccc(Cc3ccccc3Cl)n2)C1 (stereo unspecified) | 51.7 |
| CC(C)[C@@H]1CN(Cc2c[nH]nc2-c2ccc(F)cc2)C[C@H]1NS(C)(=O)=O | -5.22 |
| Cc1n[nH]c(C2CN(C(=O)Cn3ccccc3=O)CCO2)n1 (stereo unspecified) | 34.5 |
| O=S(=O)(c1cccc(Cl)c1)N1C[C@@H]2CCN[C@@H]2C1 | -14.7 |
| COc1ccc(CN(C)C(=O)CN2CC(n3cc(C)cn3)C2)cc1F | 17.1 |
| CCC(CO)N(Cc1ccccn1)Cc1ccc(-c2ccn[nH]2)s1 (stereo unspecified) | 47.2 |
| Fc1cnc(N2CC3(CCN(Cc4ccsc4)C3)C2)nc1 | 52 |
| COc1ccc(Cl)cc1CNCCCn1ccnc1 | -22.1 |
| Cc1ccsc1C(=O)Nc1ccc(N2CCC(O)CC2)c(C#N)c1 | 96.1 |
| CCS(=O)(=O)N1CCc2nc(N3CCCC3)nc(N(C)C)c2CC1 | 23.1 |

| SMILES | INHIBITION [%] |
| --- | --- |
| CCS(=O)(=O)N1CCCCC1c1nc(C)no1 (stereo unspecified) | 20.1 |
| CCc1c(C(=O)O)nnn1-c1cccc(C)c1C | 6.09 |
| CCC(C)N(CC)C(=O)c1ccc2[nH]nnc2c1 (stereo unspecified) | -29.1 |
| COc1ccc(Oc2nccnc2C2CCN(C(C)=O)CC2)cc1 | 58.1 |
| Cc1noc([C@@H]2C[C@H]3CN(Cc4ccc5c(c4)OCO5)C[C@H]3O2)n1 | 42.1 |
| Cc1cc(C)c(C(=O)NCCNc2ncnc3ccccc23)c(=O)[nH]1 | -21.6 |
| CN(C)C(=O)Cc1nc(CN2CCCC2Cn2cccn2)cs1 (stereo unspecified) | 47.9 |
| CC(=O)N1CCCC1c1cccc(Cc2ccccc2F)n1 (stereo unspecified) | 14.8 |
| O=C1CC2(CCN(Cc3cccs3)C2)CN1c1cccc(F)c1 (stereo unspecified) | 59.2 |
| Cc1cc(N2CCCN(C(=O)Cc3cc(F)cc(F)c3)CC2)ccn1 | 28.7 |
| O=C(NCc1ccco1)[C@H]1C[C@@H]2CCN(c3ncccn3)C[C@H]2O1 | 9.51 |
| COc1cc(N2CC[C@@H](O)[C@@H]2Cc2ccncc2)ncn1 | 43.9 |
| CN(C)CCN(Cc1ccc(F)cc1)C(=O)c1ccn(C)c(=O)c1 | 39.1 |
| CCN1CCCC(CNC(=O)C2(c3cccc(Cl)c3)CC2)C1 (stereo unspecified) | -2.42 |
| O=C(c1cnc(NCC2CCCO2)c(Cl)c1)N1CCCCC1 (stereo unspecified) | 32.2 |
| O=C(NC1CC1)[C@H]1C[C@H]2OCC[C@H]2N(CC2CCOCC2)C1 | 25.4 |
| Cc1ncsc1C(=O)NCCNc1cnccn1 | 60 |
| CC1(C)Cc2ccccc2-c2nc(NCCO)[nH]c(=O)c21 | -4.74 |
| Clc1ccc(-c2nnc(CNCCn3cccn3)o2)c(Cl)c1 | -38.2 |
| O=C1NCC(c2ccc(F)cc2)Cc2[nH]c(CCN3CCCC3)nc21 (stereo unspecified) | 43.9 |
| COCCC(=O)Nc1ccnn1-c1ccccc1 | 67.1 |
| Cc1nc(CC(=O)NS(=O)(=O)c2cccc3cnccc23)cs1 | 6.33 |
| Cn1cc(NS(=O)(=O)CCOc2ccc(F)cc2)cn1 | -15.29 |

| SMILES | INHIBITION [%] |
| --- | --- |
| Cc1ccc(C(=O)Nc2ccc(N3CCC(O)CC3)c(C#N)c2)s1 | 17.6 |
| Cc1cc(C)cc(-c2cccc(CC3(C(=O)O)CCOCC3)c2)c1 | 38.7 |
| Cc1ccc(C(=O)NC2CCN(S(C)(=O)=O)CC2)c(=O)[nH]1 | 47.7 |
| CCN1CCN(CCNC(=O)c2ccn(-c3ccc(F)cc3)n2)CC1 | 60.2 |
| O=C(c1cnc2[nH]c(=O)[nH]c(=O)c2c1)N1CCCC1C1CCCCC1 (stereo unspecified) | -1.35 |
| COC[C@]12COC[C@H]1CN(S(=O)(=O)c1cccnc1)C2 | 33 |
| CC(C)OCCSc1nnnn1C1CCOCC1 | 26.9 |
| Cc1nn(C)c(C)c1C(=O)NC(C)CC(=O)c1cccs1 (stereo unspecified) | 61.4 |
| CC(C)(C)n1ncc2c1NC(=O)CC2c1ccc(C(=O)O)cc1 (stereo unspecified) | -12.2 |
| CC(=O)N1CCN(CCCSCc2ccccc2)CC1 | -23.5 |
| CC(C)NC(=O)[C@@H](NC(=O)N1CCN(c2ccc(Cl)cc2)CC1)C(C)C | 65.5 |
| Cc1nnc(C(C)NCC2(c3ccc(Cl)cc3)CCOCC2)o1 (stereo unspecified) | 11.8 |
| CC(=O)N1N=C(Cc2ccccc2)OC1C(=O)NCC(C)C (stereo unspecified) | -21.1 |
| CCc1nn(-c2cc(Oc3cc(C)ccc3C)ncn2)c(N)c1C#N | 57.8 |
| CN1CCN(C(=O)CCn2c(C(F)(F)F)cc3cccnc32)CC1 | -15.3 |
| CCN(CCO)C[C@@H]1CN(c2cccc(C(F)(F)F)n2)C[C@@H]1CO | 3.13 |
| COCCC(=O)N1CC[C@@H](N2CCOCC2)[C@@H]1Cc1ccccc1 | 38.1 |
| COCCN1CC(Nc2nc(C3CCCC3)nc3c2cnn3C)CC1=O (stereo unspecified) | 25.1 |
| CCC(C(=O)NCc1nc(C)cc(C(F)(F)F)n1)n1cccn1 (stereo unspecified) | 8.08 |
| COc1ccccc1NC(=O)Cc1c(C)nc2c(c1C)c(=O)[nH]n2C | -16.5 |
| CC(C)Nc1ncnc2c1CCN(C(=O)Cc1cccs1)CC2 | 21.8 |
| CCc1nc(C2CCCN2C(=O)c2c[nH]c(C)n2)no1 (stereo unspecified) | 26.1 |
| COc1ccc(OC2CCN(Cc3ccn(C)c(=O)c3)CC2)cc1 | 45.7 |

| SMILES | INHIBITION [%] |
| --- | --- |
| c1cncc(-c2noc(CN3CCCCC3Cn3cccn3)n2)c1 (stereo unspecified) | 33.8 |
| O=C(NC1CC1)c1cnc(-c2noc3cc(N4CCCCC4)ccc23)s1 | 95.5 |
| Cn1cc(Br)c(=O)c(NS(=O)(=O)c2ccc3c(c2)CCC3)c1 | 28.3 |
| Cc1csc([C@H]2C[C@@H]3CCN(Cc4cnn(C)c4)C[C@H]3O2)n1 | -63.5 |
| CC(=O)NCCC(=O)NC(C)c1sc(-c2ccccc2F)nc1C (stereo unspecified) | 29.3 |
| CCS(=O)(=O)N1CCC2(CCCN(Cc3cc(OC)ccc3F)C2)C1 (stereo unspecified) | -14 |
| Cc1nc2c(c(NC(C)C)n1)CCN(C(=O)c1cc[nH]n1)CC2 | 34.6 |
| Cc1nc2c(c(NC(C)C)n1)CCN(Cc1cccnc1)CC2 | 49.7 |
| Cc1cc(C2CCCN(C(=O)c3ccc(Cl)o3)C2)n[nH]1 (stereo unspecified) | 42.9 |
| CN(C)C(=O)NCc1ncn2c1CN(Cc1cccs1)CCC2 | 52.3 |
| CCc1nnc(CNC2CCCN(Cc3noc(C4CC4)n3)C2)o1 (stereo unspecified) | -16 |
| O=C(c1cnc(-c2noc3cc(N4CCCC4)ccc23)s1)N1CCCC1 | 8.31 |
| CO[C@@H]1CN(c2ccccc2)S(=O)(=O)[C@@]12CCN(S(C)(=O)=O)C2 | 39.6 |
| Cc1ccc(N(Cc2ccco2)C(=O)Cc2cc(=O)n(C)[nH]2)cc1 | 39.5 |
| COCC(=O)N1CC(C(=O)NCC2CC2)C2(CCOCC2)C1 (stereo unspecified) | 15.8 |
| COc1ccc(OC)c(CNCc2c(C)nc3sc(C)cn23)c1 | 10.8 |
| CN(Cc1ccco1)[C@@H]1CN(Cc2ccco2)[C@@H]2CCCO[C@H]12 | 15.4 |
| CCn1ccnc1CN1CCC(CNC(=O)c2ccc(C)nc2)C1 (stereo unspecified) | 26.8 |
| CN1CC(c2cc(O)nc(NCc3ccc(Cl)cc3)n2)CC1=O (stereo unspecified) | -17.7 |
| COCC1CC2(CCN(C(=O)c3occc3C)CC2)CN1C(C)C (stereo unspecified) | 18.4 |
| CC[C@@H](C)[C@@H](N)C(=O)Nc1cccc(-c2cnc(N(C)C)nc2)c1 | 76.8 |
| O=C1CNc2ncnc(NCc3cccs3)c2N1 | -25.5 |
| CN(CCc1noc(C2CC2)n1)C(=O)CN1C(=O)COc2ccccc21 | -37.9 |

| SMILES | INHIBITION [%] |
| --- | --- |
| Cc1ccccc1-n1cnc(Cl)c1CO | 59.3 |
| CCOc1ccc(-n2nc(C)c(CC(C)=O)c2C)cc1C(N)=O | 52.8 |
| O=C(CC1CCCC1)N1CCC2(CCN2Cc2ccc(F)cc2)C1 (stereo unspecified) | -43 |
| O=C(C1CCCC1)N1CCCC2(CCN(c3cnccn3)CC2)C1 | -9.74 |
| Cc1nc(=O)c2ccccc2n1C1=CCN(CC(=O)NC(C)C)CC1 | 23.9 |
| CC(=O)Nc1ccc(OCc2noc(C(=O)N3CCCC3)n2)cc1 | 31.3 |
| Cc1noc(C)c1CN(Cc1cccnc1)C1CN2CCC1CC2 (stereo unspecified) | 10.3 |
| N#Cc1cccc(OCCN2CCn3c(nnc3C3CC3)C2)c1 | -1.14 |
| Cc1ccc2[nH]c([C@H]3CCN(CC4CCCCC4)C3)nc2c1 | 51.9 |
| Cn1cc(CCNC(=O)c2cc3ccccc3nc2N2CCCC2)cn1 | 59.4 |
| O=C(CN1CCCC1c1nc2cc(F)ccc2[nH]1)NCc1ccccn1 (stereo unspecified) | 50.1 |
| Cn1nc(CN2CCCC2)c2c1CN(C(=O)c1cccnc1)CC2 | -31.3 |
| CS(=O)(=O)N1CCC2(CCCN(c3ncc(F)cn3)C2)C1 (stereo unspecified) | 28.2 |
| CCc1ccc(C(=O)NC2CCCN(c3ccn(C)n3)C2=O)o1 (stereo unspecified) | 20.3 |
| Cc1ccc(-n2cc(C)cn2)c(NC(=O)NC2(C)CCOC2)c1 (stereo unspecified) | 56.3 |
| Cc1cc(C(=O)N2CC[C@@H]3CN(S(C)(=O)=O)CCO[C@@H]3C2)c(C)o1 | 37 |
| CNC(=O)c1ccc(C2CN(C(=O)c3cncs3)CCO2)nc1 (stereo unspecified) | 50 |
| CC(CNC(=O)CCc1ccco1)N1CCc2sccc2C1 (stereo unspecified) | 42.5 |
| COc1cccc(CN2CCC(Cc3cnc(CN(C)C)cn3)CC2)c1 | 25.8 |
